This passage reports outcome and AC50 results from PubChem BioAssay (EPA / NIEHS).

Read-out in test [1]: Monokine induced gamma interferon (MIG), CXCL9 (gene 4283)
Briefly: BSK_SAg_MIG: BioMAP Diversity Plus: SAg Assay for Monokine induced gamma interferon (MIG) Biomarker Activity (AID 2283092). Particulars: primary human HUVEC with PBMC; actives raise or lower the signal. Put shortly:
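HUVEC plus human PBMC co-culture, chemicals dosed and MIG (CXCL9) quantified by ELISA at 24 h. Bidirectional curve fitting against DMSO as negative control and baseline, so both gain and loss of signal count as activity.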

Test [2] can be described thus: BSK_SAg_PBMCCytotoxicity: PBMC Cytotoxicity Assessment in the BioMAP Diversity Plus: SAg Assay (AID 2283093).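 Also: fitted both ways against DMSO so a hit may be loss or gain of signal.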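 As to AC50: PBMC superantigen activated with SEB plus TSST-1 one hour after compound addition.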 Particulars: primary human HUVEC with PBMC. In short, it runs like this:
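PBMC viability by Alamar Blue reduction, fluorescence read at 546/580 nm after 6 h dye exposure. Cells were dosed 1 h before SEB plus TSST-1 activation (20 ng/mL final each), then held 90 h; endothelial/PBMC human co-culture.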

Read-out in test [3]: Interleukin-8 (IL8), CXCL8 (gene 3576)
In words: BSK_SAg_IL8: BioMAP Diversity Plus: SAg Assay for Interleukin-8 (IL8) Biomarker Activity (AID 2283094). Conditions: primary human HUVEC with PBMC; actives raise or lower the signal. In short, it runs like this:
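HUVEC/PBMC co-culture, 24 h post-dose; IL-8 by ELISA. Gain or loss of signal fitted bidirectionally vs DMSO baseline.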

Test [4] is described as follows: BSK_SAg_Proliferation: Cell Proliferation Assessment in the BioMAP Diversity Plus: SAg Assay (AID 2283095).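 Also: relative cell number as total protein by SRB absorbance in sub-confluent culture.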 Conditions: primary human HUVEC with PBMC. Put shortly:
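HUVEC/PBMC co-culture, 96-well. TCA-fixed (10%), 0.1% SRB stain, A560 at 96 h. Protein content used as viability readout; bidirectional fitting vs DMSO control.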

The nature of test [5]: BSK_SAg_SRB: Viability Assessment in the BioMAP Diversity Plus: SAg Assay (AID 2283096).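 Also: cells read one day after compound addition; hits may be either gain or loss of signal compared with DMSO.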 Conditions: primary human HUVEC with PBMC. In short, it runs like this: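 Compounds were added to a human vascular co-culture of umbilical vein endothelium and PBMC. After 24 h, parallel cultures were fixed with 10% TCA, stained with 0.1% sulforhodamine B and read at 560 nm. Gain or loss of signal was fitted relative to DMSO.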

The target of test [6] is human CYP2A6, CYP2A6 (gene 1548) (UniProt P11509). In words: NVS_ADME_hCYP2A6: NovaScreen (NVS) CYP450-related Enzyme Activity (ADME) Assay for human CYP2A6 (AID 2283099; active = hit-call score of the fitted dose curve at least 0.9, where 1 is the maximum). Put shortly:
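Recombinant human CYP2A6 expressed in insect cells, cell-free; fluorogenic substrate turnover read by fluorescence intensity 0.5 h after dosing. Primary screen 10 uM in duplicate, then concentration-response up to 20 uM; acetonitrile as negative control.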

Test [7] deals with human CYP2B6, CYP2B6 (gene 1555) (UniProt P20813). In words: NVS_ADME_hCYP2B6: NovaScreen (NVS) CYP450-related Enzyme Activity (ADME) Assay for human CYP2B6 (AID 2283101; active = hit-call score of the fitted dose curve at least 0.9, where 1 is the maximum). Put shortly: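 Recombinant human CYP2B6 with fluorogenic substrate, read by fluorescence intensity 1 h after dosing. Primary screen in duplicate at 10 uM, actives followed in concentration series; signal loss relative to acetonitrile control.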
Chain of human CYP2B6, CYP2B6 (gene 1555) (P20813 whole entry, looked up): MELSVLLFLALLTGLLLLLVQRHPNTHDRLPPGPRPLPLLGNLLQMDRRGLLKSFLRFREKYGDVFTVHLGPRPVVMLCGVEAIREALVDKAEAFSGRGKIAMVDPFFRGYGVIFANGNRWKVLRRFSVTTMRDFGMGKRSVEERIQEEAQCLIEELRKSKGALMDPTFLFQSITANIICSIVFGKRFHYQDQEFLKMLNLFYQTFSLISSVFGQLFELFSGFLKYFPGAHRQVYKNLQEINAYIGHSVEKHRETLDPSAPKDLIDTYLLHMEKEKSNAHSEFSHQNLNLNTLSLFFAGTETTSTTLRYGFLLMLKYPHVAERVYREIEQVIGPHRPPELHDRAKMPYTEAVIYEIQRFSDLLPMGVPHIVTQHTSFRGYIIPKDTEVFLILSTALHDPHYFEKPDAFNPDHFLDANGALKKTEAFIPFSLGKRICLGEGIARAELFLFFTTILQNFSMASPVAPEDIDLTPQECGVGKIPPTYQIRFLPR

Test [8] has as its target human CYP19A1, CYP19A1 (gene 1588) (UniProt P11511). Briefly: NVS_ADME_hCYP19A1: NovaScreen (NVS) CYP450-related Enzyme Activity (ADME) Assay for human CYP19A1 (AID 2283098; active = hit-call score of the fitted dose curve at least 0.9, where 1 is the maximum;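 also: potency for inhibitors seen as loss of fluorescent enzyme signal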). Put shortly: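 Fluorescence intensity read-out; activity taken as signal loss relative to acetonitrile vehicle. Extracted enzyme, specific substrate, no cells, 0.5 h exposure. Duplicate single-point screen at 10 uM, then concentration–response follow-up for actives.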

Each structure is given as a SMILES string. Where “and” joins values, the source holds several entries; their conditions need not be identical. Equal entries are not always repeated. Inconclusive results are not listed. Some structures have more than one record in an assay (separate samples or runs), and their calls can disagree. Calls of active or inactive are those of the source. The calls were made as follows, unless noted: active = hit-call score of the fitted dose curve at least 0.9, where 1 is the maximum; inactive = score below 0.9.

Chain of human CYP2A6, CYP2A6 (gene 1548) (P11509 whole entry, looked up): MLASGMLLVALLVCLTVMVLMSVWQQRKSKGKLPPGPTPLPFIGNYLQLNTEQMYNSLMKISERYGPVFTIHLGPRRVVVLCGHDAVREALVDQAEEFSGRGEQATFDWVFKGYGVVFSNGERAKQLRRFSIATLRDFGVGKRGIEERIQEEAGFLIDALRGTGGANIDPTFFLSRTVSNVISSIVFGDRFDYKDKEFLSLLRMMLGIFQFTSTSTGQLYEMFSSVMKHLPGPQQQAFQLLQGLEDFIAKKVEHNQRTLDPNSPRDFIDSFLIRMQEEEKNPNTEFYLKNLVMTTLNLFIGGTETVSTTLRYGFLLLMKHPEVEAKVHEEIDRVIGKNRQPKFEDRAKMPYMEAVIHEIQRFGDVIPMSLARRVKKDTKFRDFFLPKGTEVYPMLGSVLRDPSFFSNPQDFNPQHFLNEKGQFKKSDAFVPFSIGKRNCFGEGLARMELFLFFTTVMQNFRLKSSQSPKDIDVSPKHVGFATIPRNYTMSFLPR
Chain of human CYP19A1, CYP19A1 (gene 1588) (P11511 whole entry, looked up): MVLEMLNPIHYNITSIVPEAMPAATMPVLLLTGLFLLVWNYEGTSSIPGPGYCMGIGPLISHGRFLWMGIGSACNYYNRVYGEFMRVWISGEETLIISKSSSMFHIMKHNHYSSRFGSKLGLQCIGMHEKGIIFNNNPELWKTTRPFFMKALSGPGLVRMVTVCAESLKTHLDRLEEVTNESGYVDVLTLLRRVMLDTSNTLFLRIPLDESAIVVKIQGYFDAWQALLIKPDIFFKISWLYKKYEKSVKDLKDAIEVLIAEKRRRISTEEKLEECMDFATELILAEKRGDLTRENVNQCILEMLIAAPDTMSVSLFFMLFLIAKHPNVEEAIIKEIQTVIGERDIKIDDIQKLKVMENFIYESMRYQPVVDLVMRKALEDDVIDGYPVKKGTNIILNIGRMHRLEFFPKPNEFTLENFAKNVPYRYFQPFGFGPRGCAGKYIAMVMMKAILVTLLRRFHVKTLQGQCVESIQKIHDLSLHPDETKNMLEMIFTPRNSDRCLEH

For `Cc1cc(O)ccc1Cl`, the result in test [1], in test [2], in test [3], in test [4] and in test [5] was inactive.
For `C=CC(N)=O`, the outcome in test [1], in test [2], in test [3], in test [4] and in test [5] was inactive.
Regarding `CN(C)c1nc(=O)n(C2CCCCC2)c(=O)n1C`, the outcome in test [1], in test [2], in test [3], in test [4] and in test [5] was inactive.
With `C1CC2OC2CC1C1CO1` (stereo not given), the outcome in test [1], in test [2], in test [3], in test [4] and in test [5] was inactive.
The AC50 is the midpoint of the concentration-response curve, whichever way the signal moves. With `NS(=O)(=O)C(F)(F)C(F)(F)C(F)(F)C(F)(F)C(F)(F)C(F)(F)C(F)(F)C(F)(F)F`, the AC50 in test [1] is 34.6 µM (active) and 51.3 µM (active) and 56.3 µM (active); in test [2], 33.6 µM (active) and 48 µM (active) and 55.1 µM (active); in test [3], 31.8 µM (active) and 43.3 µM (active) and 44.3 µM (active); in test [4] it was 32.2 µM (active) and 43.5 µM (active) and 51.1 µM (active); in test [5], 27.6 µM (active) and 47.4 µM (active) and 44.9 µM (active).
In the case of `O=NN(c1ccccc1)c1ccccc1`, the outcome in test [1], in test [2], in test [3], in test [4] and in test [5] was inactive.
On to `CCC(=O)O[C@H]1CC[C@H]2[C@@H]3CCC4=CC(=O)CC[C@]4(C)[C@H]3CC[C@]12C`, for which the AC50 in test [1] was 35.7 µM (active); in test [2] it was 37.9 µM (active); in test [3], 29.8 µM (active); in test [4] it was 33.3 µM (active); in test [5], 29.4 µM (active).
In the case of `CC(c1ccc(O)cc1)(c1ccc(O)cc1)c1ccc(O)cc1`, the AC50 in test [1] was 33.8 µM (active); in test [3], 20 µM (active); in test [4], 21.6 µM (active); in test [5] it was 15.7 µM (active). Further, in test [2], the outcome was inactive.
`CCSC(=O)N(CC)C1CCCCC1`: the result in test [1], in test [2], in test [3], in test [4] and in test [5] was inactive.
With `Sc1ccccc1`, the outcome in test [1], in test [2], in test [3], in test [4] and in test [5] was inactive.
Regarding `Clc1ccc(C(Cl)(Cl)Cl)cc1`, the outcome in test [1], in test [2], in test [3], in test [4] and in test [5] was inactive.
In the case of `Clc1ccc(Cl)cc1`, the result in test [1], in test [2], in test [3], in test [4] and in test [5] was inactive.
In the case of `CCC(C)(CC)c1cc(NC(=O)c2c(OC)cccc2OC)on1`, the result in test [1], in test [2], in test [3], in test [4] and in test [5] was inactive.
For the compound `O=C(O)C(F)(F)C(F)(F)C(F)(F)C(F)(F)C(F)(F)C(F)(F)C(F)(F)C(F)(F)F`, the result in test [1], in test [2], in test [3], in test [4] and in test [5] was inactive. Further, the half-maximal activity concentration (AC50) was 44.1 µM (active) and 55.1 µM (active) in test [3]; 55.2 µM (active) in test [4]; 51 µM (active) and 55 µM (active) in test [5].
Consider `C[C@]12CCC(=O)C=C1CC[C@@H]1[C@@H]2CC[C@@]2(C)[C@H]1CC[C@]2(C)O`, for which the outcome in test [1], in test [2], in test [3], in test [4] and in test [5] was inactive.
Consider `Cc1cccc(C)c1N`, for which the outcome in test [1], in test [2], in test [3], in test [4] and in test [5] was inactive.
For `CCOP(=S)(OCC)SCSC(C)(C)C`, the outcome in test [1], in test [3] and in test [5] was inactive. Moreover, the results for the AC50 in test [2] and in test [4] were 31.1 µM (active) and 28.8 µM (active), respectively.
As to `CC1=C2C[C@H]3[C@@H](CC=C4C[C@@H](O)CC[C@@]43C)[C@@H]2CC[C@]12O[C@@H]1C[C@H](C)CN[C@H]1[C@H]2C`, the result in test [1], in test [2], in test [3], in test [4] and in test [5] was inactive.
Consider `COc1ccc(O)c(C(C)(C)C)c1`, for which the result in test [1], in test [2], in test [3], in test [4], in test [5] and in test [6] was inactive. For the same compound, in test [7], the call was inactive. The AC50 in test [2] is 20 µM (active).
Regarding `Cc1ccccc1[N+](=O)[O-]`, the result in test [1], in test [2], in test [3], in test [4] and in test [5] was inactive.
Turning to `Cc1ccccc1CO[C@@H]1C[C@@]2(C(C)C)CC[C@]1(C)O2`, the outcome in test [1], in test [2], in test [3], in test [4] and in test [5] was inactive.
In the case of `O=C(O)C(F)(F)C(F)(F)C(F)(F)C(F)(F)C(F)(F)F`, the outcome in test [1], in test [2], in test [3], in test [4] and in test [5] was inactive.
Take `Oc1c(Cl)c(Cl)c(Cl)c(Cl)c1Cl`: the AC50 in test [1] was 34.8 µM (active); in test [2], 8 µM (active); in test [4], 15.8 µM (active) and 26.9 µM (active); in test [5], 14.6 µM (active) and 21.8 µM (active). For the same compound, the outcome in test [1], in test [2], in test [3], in test [6] and in test [7] was inactive.
For the compound `N#Cc1ccc(N(CC(N)=O)CC(F)(F)F)cc1C(F)(F)F`, the result in test [1], in test [2], in test [3] and in test [4] was inactive.
Regarding `CCC(C)c1cc([N+](=O)[O-])cc([N+](=O)[O-])c1O` (stereo not given), the AC50 in test [1] was 31.7 µM (active); in test [2] it was 5.36 µM (active); in test [3] it was 8.89 µM (active); in test [4], 19.6 µM (active); in test [5], 18 µM (active).
With `COS(=O)(=O)OC`, the result in test [1], in test [2], in test [3], in test [4] and in test [5] was inactive.
With `CCCCCCCCOC(=O)c1ccccc1C(=O)OCCCCCCCC`, the outcome in test [1], in test [3], in test [4] and in test [5] was inactive. In addition, in test [2], the concentration at half-maximal activity (AC50) is 5.6 µM (active).
With `C=CC(=O)NCNC(=O)C=C`, the result in test [1], in test [2], in test [3], in test [4] and in test [5] was inactive.
Take `Cc1ccccc1O`: the result in test [1], in test [2], in test [3], in test [4] and in test [5] was inactive.
With `O=C(N[C@H]1CN2CCC1CC2)c1cc2ccoc2cn1`, the outcome in test [1], in test [2], in test [3], in test [4] and in test [5] was inactive.
As to `c1ccc(-c2ccccc2)cc1`, the outcome in test [1], in test [2], in test [3], in test [4] and in test [5] was inactive.
For `CCCCCCOC(=O)c1ccccc1C(=O)OCCCCCC`, the result in test [1] and in test [5] was inactive. Besides, the half-maximal activity concentration (AC50) is 35 µM (active) in test [2], 29 µM (active) in test [3] and 28.6 µM (active) in test [4].
Turning to `Oc1ccc(C(c2ccc(O)cc2)(C(F)(F)F)C(F)(F)F)cc1`, the AC50 in test [1] is 32.4 µM (active); in test [2], 20.7 µM (active); in test [3], 18.1 µM (active); in test [5], 22.6 µM (active); in test [8], 7.19 µM (active); in test [7] it was 4.71 µM (active).
For the compound `c1cc2ccc3cccc4ccc(c1)c2c34`, the outcome in test [1], in test [2], in test [3], in test [4] and in test [5] was inactive.
